Source: PubChem (several laboratories)
TIM10 inh – growth inhibitors of isogenic TIM10 control yeast, primary screen, counter-screen for tim10-1 yeast inhibitor project, luminescence, uHTS; S. cerevisiae TIM10 strain growth, BacTiter-Glo luminescence, 24 h; inhibition, % at 10 µM; 1.4% of 330,000 active; AID 463195, 2010;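 active = inhibition of 40% or more at the single tested concentration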;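 also: wild-type TIM10 isogenic control strain grown at permissive 25 °C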
PfHsp90 yeast 2 – growth inhibition of PfHsp90-expressing yeast, primary screen, antimalarial PfHsp90 inhibitor project, S. cerevisiae, BacTiter-Glo luminescence, single point, set 2; 0.32% of 310,000 active; AID 504621, 2011; inhibition, % at 9.4 µM; BacTiter-Glo ATP, 48 h; yeast lacking PDR1 and PDR3 efflux regulators;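 active = every replicate shows inhibition above about 80%, whatever the replicate mean, limit read from the data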;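 also: 0% = DMSO neutral controls and 100% = 20 µM radicicol positive controls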
tim10-1 inh – growth inhibitors of tim10-1 mutant yeast, primary screen, luminescence, uHTS; S. cerevisiae tim10-1 ts strain growth, BacTiter-Glo, 24 h; inhibition, % at 20 µM; 2.2% of 330,000 active;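 active = inhibition of at least 40%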;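 also: mutant grown at 25 °C; 0% = DMSO wells with yeast and 100% = wells holding no yeast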
tim23-1 inh – growth inhibitors of tim23-1 mutant yeast, primary screen, luminescence, uHTS | S. cerevisiae tim23-1 growth, BacTiter-Glo luminescence, 24 h | inhibition, % at 20 µM | 1.3% of 330,000 active | AID 463212, 2010;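 active = growth inhibition of the mutant yeast at or above 50%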;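 also: temperature-sensitive mutant grown at 25 °C; plate controls were DMSO-treated mutant yeast for no effect and medium wells lacking yeast for full effect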
B2AR ag – beta2AR agonists driving receptor internalization, primary screen, cell-based, FAP fluorogen, flow cytometry | Beta-2 adrenergic receptor (Homo sapiens), P07550 | Am2.2-beta2AR cells | response, % (no concentration beside the values) | 0.43% of 340,000 active | AID 504454, 2011;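 active = response above a set limit, near 3 SD of response in nonfluorescent compounds, cut at about 42% in these data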
Target sequence (P07550 whole entry, looked up): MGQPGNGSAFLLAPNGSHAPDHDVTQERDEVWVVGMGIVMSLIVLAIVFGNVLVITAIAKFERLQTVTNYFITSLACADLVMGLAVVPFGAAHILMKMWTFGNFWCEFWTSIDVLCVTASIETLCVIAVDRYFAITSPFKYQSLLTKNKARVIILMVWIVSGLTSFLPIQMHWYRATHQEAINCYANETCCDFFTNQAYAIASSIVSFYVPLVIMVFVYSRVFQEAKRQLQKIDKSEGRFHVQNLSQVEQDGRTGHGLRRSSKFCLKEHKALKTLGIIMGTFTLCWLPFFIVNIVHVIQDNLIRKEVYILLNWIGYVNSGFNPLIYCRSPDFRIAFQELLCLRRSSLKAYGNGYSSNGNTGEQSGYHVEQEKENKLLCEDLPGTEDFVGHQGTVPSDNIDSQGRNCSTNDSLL
TIM10 conf – growth inhibitors of wild-type TIM10 yeast, confirmation, counter-screen for tim10-1 synthetic lethality project, single concentration, luminescence, S. cerevisiae; shares compounds with TIM10 inh; S. cerevisiae tim10 strain growth, BacTiter-Glo luminescence, 24 h; inhibition, % at 10 µM; 63% of 4,600 active; AID 463215, 2010;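 active = inhibition of yeast growth at or above a set limit in either of two replicates at 10 µM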;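 also: this counterscreen used the strain with wild-type TIM10; 0% = yeast with DMSO and 100% = medium wells lacking yeast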
* marks the source's active call; other numbers are inactive results; ? = inconclusive; / = no result shown. Sampled rows, rich in hits. Any-hit rate of the full collection: about 3.8%.

SMILES | TIM10 inh | PfHsp90 yeast 2 | tim10-1 inh | tim23-1 inh | B2AR ag | TIM10 conf
COc1cc(/C=C/C=C2/CC/C(=C/C=C/c3ccc(O)c(OC)c3)C2=O)ccc1O | / | -17.4 | / | / | -418.1 | /
N#Cc1ccc(C(=O)CSc2n[nH]c(=O)n2-c2cccnc2)cc1 | -8.8 | / | -22.2 | -7.4 | 3.0 | /
Cc1nn(-c2ccc(F)cc2)c(Cl)c1/C=N/NC(=O)c1ccc(O)cc1 | -8.4 | -12.9 | -10.1 | -6.7 | 6.1 | /
C=CCn1ccc(=O)nc1SC | / | / | / | / | -2.9 | /
O=C(O)c1cc(/C=C/c2ccc(N3CCOCC3)c([N+](=O)[O-])c2)nc2ccccc12 | 3.7 | 1.3 | 9.5 | 22.0 | 8.4 | /
NNc1nc(Nc2ccccc2)nc(N2CCCCC2)n1 | 40.9* | 3.1 | 32.3 | 36.8 | -9.4 | 6.5
COc1ccccc1N1CCN(S(=O)(=O)CCNC(=O)CC2CCCCC2)CC1 | 2.9 | / | 12.2 | 1.8 | -0.1 | /
CCOc1cc(/C=C2\C(=O)N(c3ccc(C(N)=O)cc3)N=C2C)ccc1OC(=O)c1cccs1 | 13.7 | 10.5 | 17.5 | 9.4 | 13.6 | /
CCOc1cc(N2CCOCC2)c(OCC)cc1NC(=O)CN1C(=O)NC(C)(c2ccc(OC)cc2)C1=O (stereo unspecified) | / | / | / | / | -4.1 | /
CCN1C(=O)N/C(=C/c2cc(C)n(Cc3ccccc3)c2C)C1=O | 95.3* | -6.4 | 16.7 | -3.1 | 6.7 | -9.8
C[C@]12C(=O)N(c3ccccc3)C(=O)N1[C@H]1c3ccccc3OC[C@@H]1[C@H]2c1ccccc1 | 41.8* | -44.6 | 27.6 | 46.0 | -4.0 | 46.7*
O=C1c2ccccc2S(=O)(=O)c2cc(N3CCc4ccccc4C3)ccc21 | 44.2* | / | 35.3 | 36.6 | / | 28.0
O=C1CC(c2ccccc2)=Nc2ccccc2N1Cc1ccccc1 | 40.3* | -0.9 | 31.0 | 18.7 | -16.3 | 22.8
COc1ccc2c(c1)C(=O)N1[C@H]3c4cc(C)ccc4OC[C@@H]3[C@H](c3ccccc3)[C@]1(C)C(=O)N2 | -9.4 | -24.1 | 28.8 | -10.1 | 4.4 | /
CCCc1ccc(Oc2cn[nH]c2-c2ccc(O)cc2O)cc1 | 44.4* | ? | 4.0 | -35.7 | 2.4 | 71.7*
COc1nccc(C(F)(F)F)c1C(=O)NC(=O)Nc1c(C)cccc1C | 40.3* | 0.0 | 7.3 | 13.0 | 8.2 | 5.5
C/C(=N\NC(=S)Nc1ccc(F)cc1)c1ccc2c(c1)OCCO2 | 44.0* | -0.3 | 34.9 | 38.0 | -13.8 | 50.6*
O=C1NC(=O)C2(CCCCC2C2CCCCC2)N1 (stereo unspecified) | / | -17.9 | / | / | -0.4 | /
COc1ccc([N+](=O)[O-])cc1NS(=O)(=O)c1ccc(C)cc1 | 20.3 | 6.0 | -1.4 | 35.2 | 12.0 | /
COc1ccc(-n2cc(-c3ccccc3)c3c(=O)[nH]cnc32)cc1 | 50.8* | -25.6 | 34.3 | 45.8 | 0.5 | 45.5*
COc1cc(C(=O)Nc2ccncc2)cc(OC)c1OC | -1.0 | -0.8 | 2.3 | -1.2 | -2.6 | /
O=[N+]([O-])CC(c1ccccc1)c1c[nH]c2ccccc12 (stereo unspecified) | 44.7* | / | 18.6 | 38.8 | 2.0 | 54.8*
CC12CCC(C(=O)C1)C1(C)CCCC(=O)C21 (stereo unspecified) | / | 10.1 | / | / | 2.2 | /
Cc1cccc(NC(=O)c2ccc3ccccc3n2)c1C | 44.9* | -6.5 | 38.4 | 39.3 | 8.0 | 31.9*
CC(C)(O)c1[nH]c2cc(C(F)(F)F)ccc2c1C(C)(C)O | 67.3* | -3.7 | -6.2 | 7.8 | 2.1 | 3.9
SMILES | TIM10 inh | PfHsp90 yeast 2 | tim10-1 inh | tim23-1 inh | B2AR ag | TIM10 conf
CCOC(=O)c1ccc(S(=O)(=O)N2CCN(C3CC(=O)N(c4ccccc4C(F)(F)F)C3=O)CC2)cc1 (stereo unspecified) | 4.8 | -1.9 | -9.4 | -7.1 | 18.0 | /
N#C/C(=C\c1ccc(C#N)cc1)C(=O)N1CCCC1 | 50.4* | / | 38.3 | 47.5 | 1.7 | 33.6*
CN1C(=O)NC(c2ccc(Cl)cc2)C2=C1CC(C)(C)CC2=O (stereo unspecified) | 16.1 | -32.4 | -8.3 | -2.0 | -1.0 | /
O=C(Nc1nccs1)c1ccc2nccnc2c1 | 41.2* | -8.2 | 24.5 | 40.0 | -2.6 | 39.2*
O=C(Nc1ccc(N2CCCC2)cc1)c1ccc(Br)o1 | -11.2 | -12.9 | -6.7 | 1.3 | -3.4 | /
CC(C)c1ccccc1OCC(O)CN1CCN(S(=O)(=O)c2ccc([N+](=O)[O-])cc2)CC1 (stereo unspecified) | 40.1* | -5.8 | 34.9 | 38.7 | 1.4 | 52.3*
COc1ccc(/C=N/NC(=O)c2cc3c(OC)ccc(OC)c3[nH]2)cc1O | 3.1 | -3.2 | 18.1 | 14.1 | 21.9 | /
CC1CCN(C(=O)c2ccc(NC3=C(Cl)C(=O)N(Cc4ccccc4)C3=O)cc2)CC1 | 41.4* | / | 21.6 | 39.6 | 25.4 | 42.0*
Cc1csc(=O)n1CC(=O)OC(C)C(=O)Nc1ccc(N(C)C)cc1 (stereo unspecified) | / | 2.1 | / | / | 6.5 | /
CCOC(=O)c1nnn(-c2ccccc2)c1C | 7.0 | -9.9 | 9.9 | 10.9 | 2.9 | /
O=C(N/N=C/c1ccc([N+](=O)[O-])s1)c1ccccc1 | -2.7 | -33.0 | -27.2 | 6.6 | 6.6 | /
CSCC[C@H](NC(=O)[C@@H]1Cc2ccccc2CN1)C(=O)Nc1ccc2c(c1)OCCO2 | -10.6 | -17.7 | -8.6 | -5.4 | -1.8 | /
O=C(Nc1ncn[nH]1)c1ccc([N+](=O)[O-])cc1[N+](=O)[O-] | 42.6* | / | 6.1 | -4.9 | 12.9 | -20.4
CCc1sc(C(=O)Nc2ncccc2C)cc1C | -14.8 | 19.7 | 2.2 | 19.6 | 5.1 | /
CCOC(=O)c1cnn(-c2nc(-c3ccc(F)cc3)cs2)c1C(F)(F)F | 45.3* | -8.8 | 24.8 | 22.8 | 2.1 | 25.9
O=C(CSc1nnc(-c2cccs2)n1CC1CCCO1)c1cc2ccccc2o1 (stereo unspecified) | 41.1* | ? | 30.6 | 19.2 | -8.0 | -26.2
Cn1cc(Br)c(NC(=O)/C=C/C(=O)O)n1 | 65.9* | -18.8 | 1.6 | 17.1 | 0.3 | 3.0
NS(=O)(=O)c1ccc(CNC(=S)Nc2cc(S(=O)(=O)N3CCOCC3)ccc2Cl)cc1 | / | 28.5 | / | / | 11.3 | /
